# Compounds with a hit are over-represented: about 4.3% of the library has one in this group of screens.
# HSF1 inhib: HSF1 inhibition | NIH3T3-HGL HSE-luciferase, MG132-induced, luminescence 8 h; hits give low values | activity change, negative = inhibition, % at 7.5 µM (by protocol) | 300,000 compounds, 0.77% hits | AID 2098;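 active means more than half of replicate wells show activity change below -50%, luminescence cut by over half; inconclusive means some wells, but at most half, below -50%; inactive means no replicate well below -50%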;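 further: luciferase reports HSF-1 transcriptional activity via heat shock element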
# esBAF inh: inhibitors of esBAF chromatin remodeling in mouse ES cells | reporter increase, % at 12.5 µM | Bmi1-luciferase knock-in reporter, 24 h; 100% = twice the neutral-well signal | 350,000 compounds, 2% hits; in the data active means activation above about 40%; inconclusive means no clear call, values can overlap the other calls;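 further: a rise in the Bmi1 reporter signal indicates esBAF inhibition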
# MITF act: activators of MITF-driven TRPM1 promoter activity in SK-MEL-5 cells | SK-MEL-5 TRPM1-promoter luciferase, 24 h; % of positive control, neutral wells = 0 | activation, % at 12.5 µM | 300,000 compounds, 0.75% hits | AID 588334;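 active means mean activation of at least 80% with every replicate also reaching 80%; inconclusive means mean reaches 80% but some replicate falls short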
# HSF-1 act: increases HSF-1 driven luciferase reporter signal; NIH3T3-HGL HSF-1 luciferase reporter, MG132, 8 h; 100% = twice DMSO control signal; activation, % at 9 µM; 300,000 compounds, 1.7% hits;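 active means mean replicate activation of at least 50% with a set share of replicates each reaching 50%; inconclusive means only one of those two conditions met; inactive means mean below 50% and too few replicates reaching it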
# SMARCA2 act: SMARCA2 function activation, primary screen; MG213 cells, MMTV-luciferase reporter, dexamethasone, overnight; 370,000 compounds, 1% hits; activation, % at 9.1 µM; AID 652017; in the data active means activation above about 7.8%
# Wnt act: activators of Wnt/beta-catenin signaling; Wnt/beta-catenin reporter cell assay, activator, plate reader; activation, % at 9.35 µM; 300,000 compounds, 1.2% hits; AID 743398; in the data active means activation above about 30%, passing the limit was not always enough; inconclusive means no clear call, values can overlap the other calls
# Numbers stand for hits; - = inactive; ? = inconclusive; . = no result shown.
SMILES,HSF1 inhib,esBAF inh,MITF act,HSF-1 act,SMARCA2 act,Wnt act
Cc1cccc(NC(=O)c2ccc(N3CCCCC3)c([N+](=O)[O-])c2)n1,-,-,?,62,-,.
COc1cccc2cc(-c3nc4ccccc4o3)c(=O)oc12,-,-,-,-,-,42.3
COc1cccc(/C=N/Nc2nnc(C)n2N)c1O,-,-,-,68,-,-
N/C(=C\C(=O)c1cc(Cl)ccc1O)C(Cl)(Cl)Cl,-,-,-,209,-,-
CCC(=O)N1[C@@H]2c3cccc(=O)n3C[C@@H]2[C@@H](CO)[C@@H]1C(=O)NC1CCCCC1,.,-,.,.,.,.
O=C(NC(=S)Nc1ccccn1)c1ccc(-c2ccccc2)cc1,-,.,117,-,-,-
Cc1cccc(N=Nc2c(C)nn(-c3ccccc3)c2N)c1C,-,.,-,-,-,-
COCCOC(=O)/C(=C/c1ccc(OC(=O)c2ccccc2)cc1)C(C)=O,-,-,-,-,.,.
Brc1c(CSc2nc3ccccc3s2)nc2ncccn12,-,.,-,66,-,-
C[C@@H]1CN([C@@H](C)CO)S(=O)(=O)c2ccc(/C=C/c3ccccc3)cc2O[C@@H]1CN(C)C(=O)c1ccccc1,.,-,.,.,.,.
Cc1ccc(N/N=C2/CCCNC2=O)cc1,-,-,.,-,-,-
Cn1cc(NC(=O)OCc2ccc(Cl)cc2)c(C(F)(F)F)n1,-,.,-,56,-,-
O=S(=O)(N[C@@H]1CC[C@@H](CCn2cc(C3(O)CCCC3)nn2)O[C@@H]1CO)c1ccccc1,.,-,.,.,.,.
O=C(O)CC[C@@H](C(=O)O)N1C(=O)c2ccccc2C1=O,-,-,-,-,-,-
COc1ccc(S(=O)(=O)Nc2cccc3c2O[C@@H](CN(C)Cc2ccncc2)[C@H](C)CN([C@@H](C)CO)C3=O)cc1,.,-,.,.,.,.
C[C@H]1CN([C@@H](C)CO)C(=O)c2cc(NC(=O)C3CCCCC3)ccc2O[C@H]1CN(C)Cc1ccc(Cl)c(Cl)c1,.,-,.,.,.,.
CN(C)c1ccc(-c2csc(C(C)(O)c3cccc(F)c3)n2)cc1 (centres undefined),.,45,.,.,-,-
O=C(COc1ccccc1Cl)N1CCc2ccccc21,-,64,-,74,-,-
CCS(=O)(=O)NCC[C@H]1CC[C@H](NC(=O)C2CCC2)[C@H](CO)O1,.,-,.,.,.,.
N#Cc1ccc(N2Cc3ccccc3C2=NC(=O)c2cccs2)cc1,-,.,-,-,-,-
COc1ccc(NC(=O)COc2ccc(-c3nn(C)c(=O)c4ccccc34)cc2)cc1,-83,-,-,-,-,-
O=C(Nc1ccccc1F)c1coc(=O)c(Br)c1,-,.,-,-,-,-
Cc1ccc2cc(NC(=O)c3ccc(C(C)(C)C)cc3)ccc2n1,-,-,-,-,-,-
CCOc1ccc(-c2c(C(=O)N/N=C/c3ccc(C)cc3)nnn2-c2nonc2N)cc1,-,-,.,-,-,-
C[C@@H]1CCCCO[C@@H](CN(C)Cc2ccccc2)[C@@H](C)CN([C@@H](C)CO)C(=O)c2cc(NC(=O)Nc3ccc(F)cc3)ccc2O1,.,-,.,.,.,.
SMILES,HSF1 inhib,esBAF inh,MITF act,HSF-1 act,SMARCA2 act,Wnt act
CNC[C@@H]1OCCCC[C@H](C)Oc2ccc(NC(=O)Nc3ccc(F)cc3)cc2C(=O)N([C@@H](C)CO)C[C@@H]1C,.,-,.,.,.,.
Cc1ccc(CNc2nc3ccccc3n2C)o1,-,42,.,-,-,-
CCOC(=O)c1cc2c(c(CSc3nc4ccccc4c(=O)n3Cc3ccco3)c1)OCOC2,-,-,-,58,.,-
O=C(O)CSc1nnnn1-c1ccc2c(c1)OCCO2,-,-,.,70.1,-,-
COc1cc(NC(=O)C2CCCCC2)c(OC)cc1NC(=O)c1ccco1,-,-,.,-,-,.
CN(C)C(=O)C[C@@H]1C[C@H]2c3cc(NC(=O)c4ccc5c(c4)OCO5)ccc3O[C@H]2[C@@H](CO)O1,.,-,.,.,.,.
CC(C)OC(=O)CSc1nnnn1-c1ccc2c(c1)OCCO2,-,68.5,-,-,-,-
CC(C)(C)C(=O)NC(=S)Nc1ccccn1,-,-,-,-,-,-
C[C@H]1CN([C@@H](C)CO)C(=O)c2cc(NS(=O)(=O)c3ccccc3)ccc2O[C@H]1CN(C)Cc1ccc(C(=O)O)cc1,.,-,.,.,.,.
Cn1nnc(NC(=S)NC(=O)c2ccc(-c3ccc(Br)cc3)o2)n1,-,.,-,-,-,49
COc1ccc(C(=O)NCCc2c[nH]c3ccccc23)cc1,-,54,.,-,-,-
O=C(Nc1ccc2c(c1)OCO2)c1cc(C2CC2)on1,-,-,.,-,-,-
COc1cc(/C=N/O)cc(Br)c1OC,-,-,-,-,-,-
COc1ccc(CN(C)C[C@H]2OCCCC[C@H](C)Oc3ccc(NC(=O)Nc4cccc5ccccc45)cc3C(=O)N([C@@H](C)CO)C[C@@H]2C)cc1,.,-,.,.,.,.
COc1cc(SC)ccc1C(=O)NCCOc1ccc(F)cc1,-,.,-,68,-,-
O=C1C2CCCN2c2ccc(S(=O)(=O)N3CCOCC3)cc2N1Cc1cccc(C(F)(F)F)c1 (centres undefined),-85.3,.,.,-,.,.
COC(=O)c1sccc1NC(=O)c1ccc(C)cc1,-,-,-,-,-,-
CC(C)NC(=O)Nc1cccc2c1O[C@@H](CN(C)S(=O)(=O)c1cccs1)[C@@H](C)CN([C@H](C)CO)C2=O,.,-,.,.,.,.
CC(C)NC(=O)N1C[C@@H]2[C@H](c3ccccc31)[C@H](CO)N2C(=O)c1cccnc1,.,-,.,.,.,.
O=C(N/N=C\c1cc2c(cc1Cl)OCO2)c1cccs1,-,52.8,-,-,-,-
C[C@@H]1CN([C@H](C)CO)C(=O)Cc2cc(NC(=O)CCN3CCOCC3)ccc2O[C@H]1CN(C)C(=O)NC1CCCCC1,.,-,.,.,.,.
CCC(=O)N1C[C@H](C)[C@@H](OC)CN(C)C(=O)c2cc(NC(=O)C3CCCCC3)ccc2OC[C@H]1C,.,-,.,.,.,.
C[C@H](CO)N1C[C@H](C)[C@@H](CN(C)Cc2ccc(-c3ccccc3)cc2)Oc2c(NC(=O)Nc3cccc4ccccc34)cccc2C1=O,.,-,.,.,.,.
O=C(NCc1ccccc1C(F)(F)F)C1CC(c2ccc(C(F)(F)F)cc2)=NO1 (centres undefined),-65,-,-,-,-,-
CCOC(=O)c1ccc(N2Cc3ccccc3C2=NC(=O)c2ccncc2)cc1,.,.,102,.,-,46
ClC(Cl)(Cl)c1nc2ccccc2n2nncc12,-,-,-,208,-,-
COc1ccc(/C=N/Nc2nc(C)nc(N)n2)cc1,-,54.9,-,-,-,-
Nc1c(-c2ccsc2)cnc2ncnn12,-,.,-,63.8,-,-
CCn1c(=NC(=O)c2ccco2)sc2cccc(F)c21,-,69.8,-,-,-,-

# Compound activity (PubChem BioAssay)
